High-throughput results deposited in PubChem by National Center for Advancing Translational Sciences (NCATS).
Most compounds without a hit are left out; they make up all but 21% or so of the library.
CHX counter = Cycloheximide Counterscreen for Small Molecule Inhibitors of Shiga Toxin. cell reporter, cycloheximide protein synthesis inhibition counterscreen. max response, %. 12% of 300,000 active. AID 2314, 2010; in the data active = max response mostly above about 13%, no sharp cut-off; inactive = mostly below about 14%; also: read at 38.3 µM for the half of the compounds with a filed dose
Pf growth 48h = Primary qHTS for delayed death inhibitors of the malarial parasite plastid, 48 hour incubation. 5.9% of 310,000 active. Potency, µM (doses to about 28.7 µM), most hits filed as inhibitors. P. falciparum luciferase growth in erythrocytes, 48 h
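Parasite viability was followed by luminescence of a genomically integrated firefly luciferase. Cultures held 0.1% parasitemia at 2% hematocrit (final), incubated under 5% CO2 at 37 C.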
Shiga inhibitor = A qHTS for Small Molecule Inhibitors of Shiga Toxin | Vero cells, Shiga toxin protein synthesis inhibition reporter | 9.2% of 290,000 active | inhibition, % at 38.7 µM; in the data active = inhibition mostly above about 28%, no sharp cut-off; inactive = mostly below about 43%
Pf growth 96h = Primary qHTS for delayed death inhibitors of the malarial parasite plastid, 96 hour incubation. P. falciparum luciferase reporter growth, 96 h. Potency, µM (top dose mostly 28.7 µM), usual class: inhibitors. 6.9% of 320,000 active
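Infected RBCs, 2% Hct / 0.05% parasitemia final; luciferase-reporter P. falciparum; cpd 96 h, 37 C, 5% CO2; luciferase detection reagent; luminescence.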
A number is an active result; - = inactive; ? = inconclusive; . = no result shown; + = active, no number; [ ] = another dose, or the depositor's remark. Unless noted, calls follow the shape of the dose curve; as a rule, active = well fitted inhibition curve with a large enough effect; inconclusive = small, poorly fitted or top-dose-only effect, or another doubt; inactive = no such curve, though single readings can be large or run the other way.

SMILES | CHX counter | Pf growth 48h | Shiga inhibitor | Pf growth 96h
O=C(CCS(=O)(=O)c1ccccc1)N(Cc1cccnc1)c1nc2c(Cl)cccc2s1 | - | . | - | .
COc1ccc(F)cc1S(=O)(=O)Nc1cc2c3c(c1)CCC(=O)N3CCC2 | . | - | . | -
CC(=O)Nc1ccc(NC(=O)C(Cc2ccccc2)NC(=O)C2CCC(C)CC2)cc1 (stereo not drawn) | - | - | - | 0.33µM
Nc1nnc(CCOc2ccc(Cl)cc2)s1 | - | - | - | -
CCOC(=O)c1oc2ccccc2c1NC(=O)c1ccc2c(c1)OCO2 | - | - | - | 13µM
Clc1ccccc1OCc1nnc(-c2ccccc2)o1 | 46 | - | 67 | -
CC(C)(C)c1cc(C(=O)Nc2ccccc2)ccn1 | 25 | - | - | -
c1coc(-c2nc3nc4ccccc4nc3n2CC2CCCO2)c1 (stereo not drawn) | - | . | - | -
O=C(CCCC[C@@H]1SC[C@H]2NC(=O)N[C@H]12)Nc1ccc(C(=O)O)cc1 | - | . | - | .
CCN(CC)C(=S)SCC(=O)Nc1nc(=O)c2ccccc2s1 | 18 | - | - | -
COC(=O)CSc1nsc(SCC(=O)OC)c1C#N | - | - | - | -[5.75 µM]
COc1ccc(N(CC(=O)Nc2ccc3c(c2)OCO3)S(=O)(=O)c2ccccc2)cc1 | - | ? | - | -
CC(=O)N1N=C(c2ccc(C)cc2)CC1c1ccco1 (stereo not drawn) | 13 | - | - | ?
CCOc1cc(/C=N/NC(=O)c2ccccn2)ccc1OC(=O)c1cccs1 | 28 | - | 43 | 9.3µM
COc1ccc(Cn2c(C3CC3)nc3ccc(NC(C)=O)cc3c2=O)cc1 | 57 | - | 121 | ?
C#CCn1cnc2c(oc3ccccc32)c1=O | 34 | - | - | -
CC(C)N(CCCNC(=O)c1nn(C)c2c1CS(=O)(=O)c1ccccc1-2)Cc1ccccc1 | - | - | - | -
COc1ccc(OC)c(-c2nc(C(=O)NCCCN3CCOCC3)cc3c2[nH]c2ccccc23)c1 | - | 2.33µM | - | 2.94µM
CSCCC(NC(=O)c1ccccc1)C(=O)NNC(=O)c1csc(N2CCOCC2)n1 (stereo not drawn) | - | - | - | -
C=C1C[C@H](O)[C@@H]2[C@H](OC(=O)[C@H]2C)[C@H]2[C@H](C)[C@@H](O)C[C@@H]12 | . | - | . | -
COc1ccc(NC2CCCN(C(=O)CN3C(=O)c4ccccc4C3=O)C2)cc1OC (stereo not drawn) | - | - | - | -
C=CCn1c(-c2cccc(OC)c2)nc2nc3ccccc3nc21 | 32 | - | - | -
CCN(c1ccccc1)S(=O)(=O)c1ccc2[nH]cc(C(=O)NCCOC)c(=O)c2c1 | - | ? | - | -
CSCCOC(=O)COc1ccc(/C=N/NC(=O)c2nn(C)cc2Cl)cc1 | 28 | - | 59 | -
Cc1[nH]c2ccccc2c1C(=O)CSc1nc2ncc(Cl)cc2[nH]1 | - | - | - | -
SMILES | CHX counter | Pf growth 48h | Shiga inhibitor | Pf growth 96h
CCCCn1c(=O)[nH]c(=O)c2c1nc(-c1ccccn1)n2CC | - | - | - | -
CC(=O)Oc1ccccc1N(C(C)=O)S(=O)(=O)c1cccc([N+](=O)[O-])c1 | - | ? | - | -
CCOC(=O)C[n+]1ccc2c([nH]c3ccccc32)c1C | - | - | . | 10µM
CN(C)c1ccc(/C=C/C(=O)c2ccccc2)cc1[N+](=O)[O-] | 62 | - | + | 9.3µM
CCn1c(=O)cc(SCC(=O)NCc2ccc(C)o2)c2ccccc21 | - | . | - | 12µM
COc1ccc(/C=N/NC(=O)c2ccncc2)cc1Cn1nc([N+](=O)[O-])c(Br)c1C | - | ? | - | 4.1µM
CN=c1scc(-c2ccccc2F)n1/N=C/c1ccc(O)c(O)c1O | - | ? | - | -
COc1ccc(NC(=O)c2ccccc2Oc2ccccc2)cc1 | - | - | - | ?
CCN(CC)c1ccc(NC(=O)COc2ccccc2C#N)cc1S(=O)(=O)Nc1ccc(OC)cc1 | - | 8.3µM | 44 | 4.1µM
CC(C)Cn1c(N)c(C(=O)COC(=O)c2ccc3ccccc3n2)c(=O)n(C)c1=O | - | - | - | 4.1µM
O=C(CCc1ccc(S(=O)(=O)NCc2ccccc2)cc1)NCc1ccco1 | - | - | - | -
Cn1c(=O)cc(OCC(=O)NCc2cccs2)c2ccccc21 | - | - | 50.6 | ?
CCN(CC)CCCNC(=O)CNC(=O)c1nn(-c2ccc(OC)cc2)c(=O)c2ccccc12 | - | - | - | 9.3µM
